This is a sample that favours compounds with a hit; in the whole collection about 0.79% have one here.
E coli growth-1 – inhibitors of Escherichia coli growth; OD600, 23 h; hits give low values; OD600 absorbance (concentration not given with the values); hit rate 0.21% among 330,000;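 active = OD600 absorbance below the run mean of sample wells minus 3.6 SD, in any replicate, cut at about 0.56 in these data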
AI-2 QS modul – modulators of Vibrio harveyi AI-2 quorum sensing system; Vibrio harveyi JMH597 AI-2 luminescence/OD600 ratio, 9 h; hits give low values; strain lacks LuxN and CqsS sensors; 0 = neutral-control median; activity change, % at 7.5 µM; hit rate 0.4% among 300,000; in the data active = activity change below about -75%, passing the limit was not always enough;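 also: luminescence divided by OD600 gain over 9 h not by final OD600 alone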
phage Ecoli inh – E. coli growth loss with phage present. growth absorbance. inhibition, % at 11.9 µM. hit rate 0.26% among 360,000. AID 651602; in the data active = inhibition above about 11%
E coli growth-2 – bacterial growth inhibition, counter-screen for AddAB inhibitors. AID 449728. inhibition, % at 11.9 µM. E. coli V3065 growth, OD600 absorbance, 18 h. hit rate 0.27% among 330,000;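 active = inhibition above the campaign's mean inhibition across all tested compounds plus 3 SD, cut at about 9.9% in these data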;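 also: uninfected addAB+ strain grown without phage in ampicillin broth; 0% = DMSO wells and 100% = ciprofloxacin 0.95 µg/ml wells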
AddAB inh – less growth of phage-infected E. coli with AddAB. E. coli expressing H. pylori AddAB, absorbance growth. AID 435030. hit rate 0.29% among 330,000. inhibition, % at 11.9 µM; in the data active = inhibition above about 12%;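 also: 0% = vehicle wells of infected cells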
Tat transport – blocks Tat-dependent protein export in E. coli | E. coli MC4100 TorA-mCherry Tat export, fluorescence | inhibition, % at 10 µM | hit rate 0.036% among 340,000;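 active = mean replicate inhibition at least 50% and at least half of replicates individually reaching 50%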;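 also: exported cargo escapes ClpAP degradation while cytoplasmic cargo is degraded and loses fluorescence; 0% = median of neutral control wells and 100% = median of NaSCN control wells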
AddAB conf – growth loss of T4-infected E. coli expressing H. pylori AddAB, confirmed; hit rate 64% among 880; shares compounds with AddAB inh; inhibition, % at 11.9 µM; E. coli V3065 expressing H. pylori AddAB, T4 phage, OD; T4 phage with gene 2 nonsense mutations;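 active = mean inhibition above a set limit taken from the earlier primary screen, cut at about 13% in these data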;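 also: higher means less bacterial growth since AddAB block lets phage replicate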
RecBCD counter – AddAB counter-screen: growth loss of RecBCD+ E. coli infected with mutant T4 phage; inhibition, % at 11.9 µM; shares compounds with AddAB inh; hit rate 73% among 880; E. coli V66 + mutant T4 phage, OD growth; AID 488955;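 active = mean inhibition above the mean of solvent-only control wells plus 3 SD, cut at about 4% in these data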;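 also: optical density read after an 18 h incubation at 37 °C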
Bact viability – counter-screen for AddAB inhibitors: inhibitors of bacterial viability. absorbance (AddAB counterscreen). hit rate 35% among 880. inhibition, % at 11.9 µM. AID 488956. shares compounds with AddAB inh; in the data active = inhibition above about 25%
Active calls of the source: *; i = inactive; ? = inconclusive; · = no result shown.

SMILES	E coli growth-1	AI-2 QS modul	phage Ecoli inh	E coli growth-2	AddAB inh	Tat transport	AddAB conf	RecBCD counter	Bact viability
CC(=O)OCC1=C(C(=O)O)N2C(=O)C(NC(=O)COc3ccc(F)cc3)C2SC1 (configuration not stated)	0.688	·	3.4	·	·	3.2	·	·	·
O=C(CCN1C(=O)/C(=C\c2ccccc2)SC1=S)NNC(=O)c1ccccc1O	0.718	16.7	8.0	9.4	15.6*	11.7	3.5	5.0*	4.3
O=C(Nc1cccc(NC(=O)c2cccs2)c1)c1ccc([N+](=O)[O-])o1	0.409*	59.0	10.6	16.2*	27.3*	-13.4	95.8*	9.4*	28.2*
CCn1cc(C(=O)NC(C)C)c(=O)c2cc(F)c(N3CCN(C(=O)c4ccco4)CC3)cc21	0.087*	8.0	4.9	82.0*	89.4*	9.4	99.4*	0.7	35.4*
CCn1cc(C(=O)NCCC(C)C)c(=O)c2cc(F)c(N3CCN(C(=O)c4ccco4)CC3)cc21	0.148*	-10.3	3.3	16.0*	26.5*	3.2	98.6*	1.9	36.1*
CCN(CC)CCNC(=O)c1cn(CC)c2cc(N3CCN(C(=O)c4ccco4)CC3)c(F)cc2c1=O	0.074*	10.2	7.6	65.1*	67.6*	12.7	97.8*	6.6*	89.4*
Oc1ccc(C=Nn2c(COc3ccccc3)n[nH]c2=S)c(O)c1	0.668	·	·	·	·	·	·	·	·
Cc1ccc(/C=C2\C(=O)Nc3ccccc32)o1	0.512*	68.6	16.8*	19.0*	61.6*	3.3	98.1*	13.7*	44.2*
Fc1ccc(C(Nc2ccccn2)c2c[nH]c3ccccc23)cc1 (configuration not stated)	0.71	27.8	3.2	-1.6	-1.1	-5.8	·	·	·
Cn1ncc([N+](=O)[O-])c1C(=O)NN=Cc1cccc([N+](=O)[O-])c1	0.702	·	·	·	·	·	·	·	·
O=C(Nc1nnc(-c2cccs2)o1)c1cccc(F)c1	0.354*	-85.0*	8.4	4.9	15.9*	12.1	9.2	14.4*	6.6
Cc1ccc(-c2cc(C(F)(F)F)n3ncc(C(=O)O)c3n2)cc1	0.761	30.7	2.1	·	·	3.9	·	·	·
c1ccc2c3c([nH]c2c1)-c1[nH]ncc1CC3	0.604	11.0	0.3	0.1	3.6	-8.6	·	·	·
CC(=O)c1cnn(-c2cc(Oc3cccc(C)c3)ncn2)c1C	0.747	17.4	2.9	1.2	3.8	12.1	·	·	·
CCOC(=O)[C@@H]1[C@H]2COc3cc(OC)ccc3[C@@H]2N2C(=O)N(c3ccc(C(F)(F)F)cc3)C(=O)[C@@]12C	·	29.0	3.4	0.7	1.8	1.6	·	·	·
O=C(Oc1c(Cl)cc(Cl)c2cccnc12)c1cccc([N+](=O)[O-])c1	0.071*	-0.8	·	27.7*	29.9*	1.7	61.6*	59.0*	58.4*
CC(=O)N1CCN(c2ccc(NC(=O)c3ccc([N+](=O)[O-])o3)cc2Cl)CC1	0.624	58.3	5.8	5.1	14.0*	-3.9	56.2*	4.9*	15.0
O=C(O)c1ccc(N/N=C/C=C/c2ccc([N+](=O)[O-])o2)cc1	·	·	8.1	8.5	14.0*	0.7	30.9*	3.6	8.8
CCn1cc(C(=O)O)c(=O)c2cnc(N3CCN(C(=S)Nc4ccccc4)CC3)nc21	0.444*	9.9	1.4	49.7*	98.0*	-2.7	4.9	0.9	1.2
CN(C)c1ccc(C=c2c3ccccc3n3c2cc(-c2ccc(Cl)cc2)[n+]3C)cc1	·	·	-1.3	·	·	i	·	·	·
Cc1cccc(C(=O)NNC(=S)NC(=O)c2ccccc2)c1	0.629	?	3.4	-2.1	7.0	-5.1	·	·	·
CC(NC(=O)NC1CCCCC1)C(c1cccs1)N1CCN(C)CC1 (configuration not stated)	0.73	12.0	1.3	8.3	84.7*	-13.2	0.6	0.4	-3.9
O=C(CCc1ccccc1)Nc1ccc2c(c1)OCO2	0.581	-69.3	-0.4	1.8	0.5	-2.0	·	·	·

Screens as filed in PubChem BioAssay.
